The panel holds about 83,000 compounds, 20% with a hit somewhere; the sample as a whole holds those more often.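 Negative percent growth values reflect cell death: -40 means 40% of the cells present at the start died, and -100 means all died.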 Values without a mark were called inactive. Active and inactive are the calls of the source. Rule for the calls: active = growth percent below 10; inactive = the rest.

Test systems include HCT-15 colon; HT29 colon; SNB-75 CNS; SNB-19 CNS; U251 CNS; PC-3 prostate; SK-MEL-5 melanoma; UACC-62 melanoma; LOX IMVI melanoma; SK-MEL-28 melanoma.
Common to all, as to assay: NCI-60 one-dose screen, 48 h (100 = growth as untreated, 0 = no growth, -100 = all killed)
What all share (conditions): 10 µM unless noted

Turning to `COc1ccc([C@@H]2[C@@H](O)C(=O)N2c2cc(OC)c(OC)c(OC)c2)cc1Cl`, the growth with HCT-15 colon is 10.5%; with HT29 colon, 12.8%; with SNB-75 CNS it was 53.4%; in the experiment on SNB-19 CNS, 30%; in the experiment on U251 CNS, 1.75% (active); with PC-3 prostate it was 17.5%. Besides, the growth in the experiment on SK-MEL-5 melanoma is 0.0843% (active); in the experiment with UACC-62 melanoma, 26.1%; with LOX IMVI melanoma, 18.5%; in the experiment with SK-MEL-28 melanoma it was 64.2%.

Consider `COc1ccc(S(=O)(=O)n2cc(C=O)c3ccccc32)c(OC)c1`, for which the growth in the experiment with HCT-15 colon is 40%; in the experiment on HT29 colon, 107%; in the experiment with SNB-75 CNS, 75.3%; in the experiment on SNB-19 CNS, 85%; in the experiment on U251 CNS, 52.8%; in the experiment with PC-3 prostate, 66.3%. Also, the growth is 67.3% with SK-MEL-5 melanoma, 63.1% with UACC-62 melanoma, 64.3% in the experiment with LOX IMVI melanoma and 83.8% with SK-MEL-28 melanoma.

For `O=S(=O)(Nc1ccc(C2CC2)cc1)c1ccc(-c2cnc(C3CC3)o2)cc1`, the growth was 39.9% in the experiment with HCT-15 colon; 38.4% with HT29 colon; 53.8% with SNB-75 CNS; 73.7% in the experiment with SNB-19 CNS; 68.7% in the experiment with U251 CNS; 63.1% in the experiment on PC-3 prostate. In addition, the growth with SK-MEL-5 melanoma was 74.7%; in the experiment on UACC-62 melanoma, 48.5%; in the experiment on LOX IMVI melanoma, 55.7%; with SK-MEL-28 melanoma, 73.2%.

On to `Nc1nc(N)c2c(n1)NC(c1ccccc1)CC(c1ccc(Nc3nc(NCCO)nc(Nc4ccc(Cl)cc4)n3)cc1)=N2` (stereo not given), for which the growth in the experiment with HCT-15 colon was -58% (active); with HT29 colon, -87.6% (active); in the experiment on SNB-75 CNS, 112%; in the experiment on SNB-19 CNS, -77.1% (active); with U251 CNS, 11.9%; with PC-3 prostate it was 15.1%. The growth in the experiment on SK-MEL-5 melanoma is 55.6%; with UACC-62 melanoma, 96.7%; in the experiment with LOX IMVI melanoma, -86.1% (active); in the experiment on SK-MEL-28 melanoma, 109%.

For `O=C(/C=C/Nc1ccc(S(=O)(=O)O)cc1)c1ccc(F)cc1`, the growth is 96.4% with HCT-15 colon; 103% with HT29 colon; 92.4% with SNB-75 CNS; 93.4% with SNB-19 CNS; 98% in the experiment on U251 CNS; 96.1% with PC-3 prostate. Further, the growth in the experiment on SK-MEL-5 melanoma was 99.2%; with UACC-62 melanoma, 93.5%; with LOX IMVI melanoma it was 95.9%; in the experiment with SK-MEL-28 melanoma it was 101%.

On to `NCCN1CCN(c2nc(-c3ccccc3)nc3nc(-c4ccccc4)oc23)CC1`, for which the growth is -66.8% (active) in the experiment on HCT-15 colon; -52.8% (active) with HT29 colon; -77.1% (active) in the experiment on SNB-75 CNS; -19.7% (active) in the experiment on SNB-19 CNS; -51.4% (active) in the experiment on U251 CNS; 15% with PC-3 prostate. Further, the growth in the experiment on SK-MEL-5 melanoma was 78.7%; in the experiment on UACC-62 melanoma, 101%; in the experiment on LOX IMVI melanoma, -90.6% (active); in the experiment on SK-MEL-28 melanoma, -85.4% (active).

Regarding `COc1ccc([C@H]2c3[nH]c4ccccc4c3C[C@@H]3C(=O)N(C4CCN(Cc5ccccc5)CC4)CC(=O)N23)c(OC)c1`, the growth is 48.3% in the experiment on HCT-15 colon; 43.1% with HT29 colon; 83.1% with SNB-75 CNS; 83.1% in the experiment on SNB-19 CNS; 75.8% with U251 CNS; 48.1% in the experiment with PC-3 prostate. In addition, the growth in the experiment with SK-MEL-5 melanoma is 73.7%; in the experiment on UACC-62 melanoma it was 87.2%; in the experiment with LOX IMVI melanoma, 58.7%; in the experiment on SK-MEL-28 melanoma, 85.1%.

Turning to `COc1cc(/C=N/Nc2ccnc3cc(Cl)ccc23)cc(OC)c1O`, the growth in the experiment on HCT-15 colon is -58.9% (active); in the experiment with HT29 colon, 8.25% (active); in the experiment on SNB-75 CNS, -81.5% (active); in the experiment on SNB-19 CNS, -24.5% (active); in the experiment with U251 CNS, -87.1% (active); with PC-3 prostate, -61.1% (active). The growth was -92.7% (active) with SK-MEL-5 melanoma, 101% in the experiment on UACC-62 melanoma, -96.2% (active) in the experiment with LOX IMVI melanoma and 98.4% in the experiment with SK-MEL-28 melanoma.

With `O=C1/C(=C/c2ccccc2[N+](=O)[O-])Oc2ccc(O)cc21`, the growth was -31.4% (active) with HCT-15 colon; -23.7% (active) in the experiment on HT29 colon; 54.2% in the experiment with SNB-75 CNS; 79.3% with SNB-19 CNS; 56.9% in the experiment with U251 CNS; 57.1% in the experiment with PC-3 prostate. Besides, the growth in the experiment on SK-MEL-5 melanoma is 90.8%; in the experiment on UACC-62 melanoma, 37.1%; with LOX IMVI melanoma, -46.2% (active); in the experiment with SK-MEL-28 melanoma, 43.3%.

Turning to `Nc1cc(F)ccc1NC(=O)c1ccc(NC(=O)C/C=C/c2cccnc2)cn1`, the growth with HCT-15 colon is 19.8%; in the experiment with HT29 colon, 11.4%; with SNB-75 CNS, 31.9%; in the experiment on SNB-19 CNS, 31.7%; with U251 CNS, 17.9%; with PC-3 prostate it was 36.9%. Further, the growth in the experiment with SK-MEL-5 melanoma was -58.1% (active); in the experiment with UACC-62 melanoma it was 5.97% (active); in the experiment with LOX IMVI melanoma it was 16.6%; with SK-MEL-28 melanoma it was -9.71% (active).

On to `O=C(NNc1nc2cc(F)c(F)cc2n2cccc12)c1ccncn1`, for which the growth in the experiment on HCT-15 colon is 23.6%; with HT29 colon, 27.3%; with SNB-75 CNS, -6.38% (active); with SNB-19 CNS, 27.5%; with U251 CNS it was 17.9%; with PC-3 prostate it was 33.2%. Also, the growth was -19.4% (active) in the experiment with SK-MEL-5 melanoma, 19% in the experiment with UACC-62 melanoma, 11.7% with LOX IMVI melanoma and 29.4% in the experiment with SK-MEL-28 melanoma.

For the compound `N=c1c2cc(-c3ccccc3)oc2ncn1/N=C/c1ccccc1`, the growth with HCT-15 colon was 36.9%; with HT29 colon, 73.6%; in the experiment with SNB-75 CNS, 67%; in the experiment with SNB-19 CNS it was 87.5%; with U251 CNS, 84.7%; in the experiment with PC-3 prostate, 71.9%. Besides, the growth in the experiment with SK-MEL-5 melanoma was 90.8%; in the experiment on UACC-62 melanoma, 47.6%; in the experiment on LOX IMVI melanoma, 66.3%; in the experiment on SK-MEL-28 melanoma, 83.4%.

Regarding `Cc1cc(=O)n2nc(-c3cn(C)c4ccc(Cl)cc34)sc2n1`, the growth with HCT-15 colon was 86.4%; with HT29 colon it was 104%; in the experiment with SNB-75 CNS it was 97%; with SNB-19 CNS, 96.6%; in the experiment on U251 CNS, 98.5%; with PC-3 prostate, 86.2%. In addition, the growth is 88.8% with SK-MEL-5 melanoma, 86.8% in the experiment with UACC-62 melanoma, 85.4% with LOX IMVI melanoma and 100% in the experiment with SK-MEL-28 melanoma.
